The values that follow come from PubChem BioAssay (Tox21).

“And” between values parts separate entries of the source, which are not always exact repeats. Equal entries are not always repeated. Inconclusive results are not listed. More than one record can exist for a structure, and the calls need not agree. The source made the active and inactive calls. Unless noted, calls follow the shape of the dose curve; as a rule, active = well fitted curve in the direction sought with a large enough effect in the repeat runs; inconclusive = weak or mixed curves; inactive = no such curve, though single readings can be large; an effect the other way counts as inactive or inconclusive.

Assay [1] is described as follows: qHTS assay to identify small molecule antagonists of the glucocorticoid receptor (GR) signaling pathway - cell viability counter screen (AID 720693). Also: nearly all actives have a fitted effect of over 55% in size. For orientation: Quantitative high-throughput screening tests each substance at several concentrations.
Assay [2] in a line: qHTS assay for identifying genotoxic compounds that show differential cytotoxicity against isogenic chicken DT40 cell lines with known DNA damage response pathways - wild type cell line (AID 743012). Also: nearly all actives have a fitted effect of over 60% in size. Also: potency is read from the fitted curve at half-maximal effect. In outline: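 First, wild type DT40 cells were plated at 300 per well and equilibrated about 0.5 h at 37 C/5% CO2. Next, compounds in DMSO were added and exposure lasted 40 h. Finally, CellTiter-Glo was added for 30 min at room temperature and luminescence recorded.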

Assay [3] is described as follows: qHTS assay for identifying genotoxic compounds that show differential cytotoxicity against isogenic chicken DT40 cell lines with known DNA damage response pathways - Rev3 mutant cell line (AID 743014). Also: nearly all actives have a fitted effect of over 55% in size. Also: potency is read from the fitted curve at half-maximal effect.
Assay [4] in a line: qHTS assay for identifying genotoxic compounds that show differential cytotoxicity against isogenic chicken DT40 cell lines with known DNA damage response pathways - Rad54/Ku70 mutant cell line (AID 743015). Also: nearly all actives have a fitted effect of over 60% in size. Also: potency is read from the fitted curve at half-maximal effect.
The nature of assay [5]: qHTS assay to identify small molecule antagonists of the androgen receptor (AR) signaling pathway - cell viability counter screen (AID 743033; also: nearly all actives have a fitted effect of over 45% in size).
Assay [6] in a line: qHTS assay to identify small molecule antagonists of the androgen receptor (AR) signaling pathway using the MDA cell line - cell viability counter screen (AID 743041; also: nearly all actives have a fitted effect of over 45% in size). Summed up: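 MDA-kb2 AR-luc human breast carcinoma cells (MMTV-luciferase, AR/GR responsive) were treated with compounds plus R1881 agonist for 16 h at 37 °C. Viability was read as CellTiter-Fluor fluorescence in the same wells as the reporter assay.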

The nature of assay [7]: qHTS assay to identify small molecule antagonists of the thyroid receptor (TR) signaling pathway - cell viability counter screen (AID 743064). Also: nearly all actives have a fitted effect of over 50% in size. In outline: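 GH3.TRE-Luc rat pituitary cells dosed after 4 hr plating, co-stimulated with T3 at 1 nM final, incubated 23.5 h at 37 C. Viability measured in the same wells by CellTiter-Fluor fluorescence after 30 min further at 37 C.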

Assay [8] can be described thus: qHTS assay to identify small molecule antagonists of the thyroid receptor (TR) signaling pathway (AID 743065). Also: nearly all actives have a fitted effect of over 55% in size. Also: potency is read from the fitted curve at half-maximal effect. In outline:
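GH3.TRE-Luc rat pituitary cells carrying two TR response elements driving luciferase were plated for 4 h, given compound plus 1 nM T3 (final), and incubated 23.5 h at 37 C. ONE-Glo luminescence measured reporter inhibition; CellTiter-Fluor fluorescence tracked cytotoxicity.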

For assay [9], the system named is thyroid hormone receptor (rat, GH3 cells). Kind of assay: qHTS assay to identify small molecule agonists of the thyroid receptor (TR) signaling pathway (AID 743066; calls by dose curve).
Assay [10] addresses Estrogen receptor (Homo sapiens) (UniProt P03372). Kind of assay: qHTS assay to identify small molecule antagonists of the estrogen receptor alpha (ER-alpha) signaling pathway (AID 743069; active = well fitted curve in the direction sought with a large enough effect in the signal ratio in the repeat runs, not every such curve was filed as active; the % refers to the signal ratio). Summed up: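 HEK293 cells stably carrying an ER-alpha-UAS-bla beta-lactamase reporter were pre-cultured overnight in 2% charcoal-stripped FBS medium. Test compounds in DMSO were added together with 17beta-estradiol for 18 hr at 37C. Read-out was fluorescence after 2 hr with LiveBLAzer B/G FRET substrate at room temperature.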

Assay [11] can be described thus: qHTS assay to identify small molecule antagonists of the estrogen receptor alpha (ER-alpha) signaling pathway - cell viability counter screen (AID 743074; calls by dose curve; also: nearly all actives have a fitted effect of over 45% in size).
For assay [12], the target named is Estrogen receptor (Homo sapiens) (UniProt P03372). Kind of assay: qHTS assay to identify small molecule agonists of the estrogen receptor alpha (ER-alpha) signaling pathway (AID 743075; calls by dose curve).
Sequence of Estrogen receptor (Homo sapiens) (P03372 whole entry, looked up): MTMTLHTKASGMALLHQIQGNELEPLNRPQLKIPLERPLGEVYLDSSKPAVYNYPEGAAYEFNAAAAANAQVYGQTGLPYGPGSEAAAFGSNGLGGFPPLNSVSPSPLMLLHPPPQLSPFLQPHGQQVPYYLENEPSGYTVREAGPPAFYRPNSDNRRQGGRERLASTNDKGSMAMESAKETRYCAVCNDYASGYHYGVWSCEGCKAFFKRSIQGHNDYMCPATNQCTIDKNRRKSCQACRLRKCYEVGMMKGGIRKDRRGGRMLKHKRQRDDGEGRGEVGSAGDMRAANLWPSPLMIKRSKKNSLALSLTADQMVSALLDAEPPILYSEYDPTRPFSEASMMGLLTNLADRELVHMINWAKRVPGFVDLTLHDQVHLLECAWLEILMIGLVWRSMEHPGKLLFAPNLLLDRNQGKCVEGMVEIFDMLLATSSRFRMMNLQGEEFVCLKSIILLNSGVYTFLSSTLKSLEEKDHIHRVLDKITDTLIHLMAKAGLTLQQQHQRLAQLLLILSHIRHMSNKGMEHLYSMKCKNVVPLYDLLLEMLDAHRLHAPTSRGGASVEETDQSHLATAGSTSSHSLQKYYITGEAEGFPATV
For assay [13] the target is unchanged. Kind of assay: qHTS assay to identify small molecule agonists of the estrogen receptor alpha (ER-alpha) signaling pathway using the BG1 cell line (AID 743079). Also: nearly all actives have a fitted effect of over 20% in size. Also: potency is read from the fitted curve at half-maximal effect.
The nature of assay [14]: qHTS assay to identify small molecule antagonists of the estrogen receptor alpha (ER-alpha) signaling pathway using the BG1 cell line (AID 743080; calls by dose curve;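 also: BG1 cells stimulated with 17beta-estradiol alongside compound; series mostly up to about 70 µM; nearly all actives have a fitted effect of over 25% in size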). Summed up:
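Luciferase inhibition measured with ONE-Glo after 30 min at RT in BG1Luc4E2 cells given test compounds and 17beta-estradiol for 21.5 h at 37 C; CellTiter-Fluor viability read in the same wells beforehand.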

A short description of assay [15]: qHTS assay to identify small molecule antagonists of the estrogen receptor alpha (ER-alpha) signaling pathway using the BG1 cell line - cell viability counter screen (AID 743081).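 Also: compound given together with 17beta-estradiol as the ER stimulus; series mostly up to about 70 µM; nearly all actives have a fitted effect of over 45% in size.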
A further assay concerns the target Aromatase (Homo sapiens) (UniProt P11511). Kind of assay: qHTS assay to identify aromatase inhibitors (AID 743083). Also: series mostly up to about 70 µM; nearly all actives have a fitted effect of over 55% in size.
Assay [16] addresses Androgen receptor (Homo sapiens) (UniProt P10275). Briefly: qHTS assay to identify small molecule antagonists of the androgen receptor (AR) signaling pathway (AID 743035; active = well fitted inhibition curve with a large enough effect in the signal ratio in the repeat runs, not every such curve was filed as active; the % refers to the signal ratio; also: potency is read from the fitted curve at half-maximal effect). In outline: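 Beta-lactamase FRET read (2 h RT incubation with LiveBLAzer B/G) following 16 h of compound plus R1881 treatment of AR-UAS-bla HEK293 cells, which had been pre-incubated 4 h at 37C.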
Assay [17] has the same target. Kind of assay: qHTS assay to identify small molecule agonists of the androgen receptor (AR) signaling pathway (AID 743036; active = well fitted activation curve with a large enough effect in the signal ratio in the repeat runs, with a control signal flat, not every such curve was filed as active; the % refers to the signal ratio). Summed up: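 AR-UAS-bla HEK293 cells, plated 4 h before dosing, were treated with compound for 16 h at 37C. beta-Lactamase reporter read after 2 h with LiveBLAzer B/G FRET substrate at room temperature.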
The target is the same in assay [18]. Briefly: qHTS assay to identify small molecule agonists of the androgen receptor (AR) signaling pathway using the MDA cell line (AID 743040; also: nearly all actives have a fitted effect of over 20% in size; also: potency is read from the fitted curve at half-maximal effect). Summed up: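 MDA-kb2 breast carcinoma cells stably carrying an MMTV-driven luciferase reporter (AR- and GR-responsive) were seeded and held 5 h at 37C, 0% CO2, then exposed to compounds in DMSO for 16 h. Luminescence was read 30 min after ONE-Glo addition.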

Assay [19] has the same target. Kind of assay: qHTS assay to identify small molecule antagonists of the androgen receptor (AR) signaling pathway using the MDA cell line (AID 743042; also: nearly all actives have a fitted effect of over 55% in size). In outline: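 MDA-kb2 cells (human breast carcinoma, stably carrying an MMTV-luciferase reporter responsive to AR and GR) were plated at 3,000 cells/well and preincubated 5 hr at 37C, then given compound plus R1881 agonist for 16 h. ONE-Glo luminescence was read.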

Sequence of Androgen receptor (Homo sapiens) (P10275 whole entry, looked up): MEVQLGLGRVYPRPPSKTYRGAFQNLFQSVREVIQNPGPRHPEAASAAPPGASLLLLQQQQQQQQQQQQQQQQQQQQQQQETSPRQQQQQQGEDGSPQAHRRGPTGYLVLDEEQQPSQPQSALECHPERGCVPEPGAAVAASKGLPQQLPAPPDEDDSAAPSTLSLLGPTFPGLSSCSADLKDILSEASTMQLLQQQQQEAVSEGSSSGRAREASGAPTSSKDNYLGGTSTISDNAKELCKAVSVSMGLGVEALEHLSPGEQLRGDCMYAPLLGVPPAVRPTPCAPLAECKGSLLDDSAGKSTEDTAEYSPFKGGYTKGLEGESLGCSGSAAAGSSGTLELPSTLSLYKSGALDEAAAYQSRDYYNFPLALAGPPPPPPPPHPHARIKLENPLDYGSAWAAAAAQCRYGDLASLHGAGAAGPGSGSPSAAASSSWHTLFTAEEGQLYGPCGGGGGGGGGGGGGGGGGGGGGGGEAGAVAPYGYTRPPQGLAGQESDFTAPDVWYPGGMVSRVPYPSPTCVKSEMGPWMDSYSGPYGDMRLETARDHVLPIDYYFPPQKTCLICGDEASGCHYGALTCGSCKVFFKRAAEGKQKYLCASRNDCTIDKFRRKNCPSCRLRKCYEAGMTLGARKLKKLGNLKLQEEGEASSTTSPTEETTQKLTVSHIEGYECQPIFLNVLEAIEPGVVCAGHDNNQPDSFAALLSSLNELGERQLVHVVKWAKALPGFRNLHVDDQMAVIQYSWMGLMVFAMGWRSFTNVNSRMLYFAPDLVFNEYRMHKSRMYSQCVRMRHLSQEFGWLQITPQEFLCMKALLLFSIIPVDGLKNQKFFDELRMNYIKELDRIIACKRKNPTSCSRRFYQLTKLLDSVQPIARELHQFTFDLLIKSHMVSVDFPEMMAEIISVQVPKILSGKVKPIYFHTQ
Sequence of Aromatase (Homo sapiens) (P11511 whole entry, looked up): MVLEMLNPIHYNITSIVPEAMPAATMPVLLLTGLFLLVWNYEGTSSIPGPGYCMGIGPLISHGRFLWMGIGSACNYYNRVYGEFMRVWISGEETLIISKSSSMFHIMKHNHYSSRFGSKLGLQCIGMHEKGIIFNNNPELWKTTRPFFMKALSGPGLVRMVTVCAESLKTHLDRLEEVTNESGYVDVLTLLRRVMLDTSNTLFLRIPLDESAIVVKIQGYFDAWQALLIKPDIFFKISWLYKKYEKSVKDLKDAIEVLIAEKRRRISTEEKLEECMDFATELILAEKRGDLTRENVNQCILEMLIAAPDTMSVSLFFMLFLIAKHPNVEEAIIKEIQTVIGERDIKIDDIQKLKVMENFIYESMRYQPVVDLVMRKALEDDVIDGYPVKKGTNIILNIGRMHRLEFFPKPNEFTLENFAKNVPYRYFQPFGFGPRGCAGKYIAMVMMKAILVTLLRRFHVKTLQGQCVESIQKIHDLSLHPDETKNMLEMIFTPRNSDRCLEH

For the compound `FC(F)(F)C(Cl)Br` (stereo not given), the Potency result in [1], in assay [2], in assay [3], in [4], in [5] and in assay [6] was “inactive” each time. Also, the Potency result in assay [7], in [8], in [9], in [10], in assay [11] and in assay [12] was “inactive” throughout. Besides, the Potency result (in assay [13]; in assay [14]; in [15]; in the assay with Aromatase (Homo sapiens)) was “inactive” in each case.
As for `OC[C@H]1O[C@@H]2O[C@H]3[C@H](O)[C@@H](O)[C@@H](O[C@H]4[C@H](O)[C@@H](O)[C@@H](O[C@H]5[C@H](O)[C@@H](O)[C@@H](O[C@H]6[C@H](O)[C@@H](O)[C@@H](O[C@H]7[C@H](O)[C@@H](O)[C@@H](O[C@H]1[C@H](O)[C@H]2O)O[C@@H]7CO)O[C@@H]6CO)O[C@@H]5CO)O[C@@H]4CO)O[C@@H]3CO`, the Potency entry in [1], in assay [2], in [3], in [4], in assay [5] and in assay [6] was “inactive” throughout. Also, the Potency entry in [7], in [8], in [9], in assay [10], in assay [11] and in [12] was “inactive” throughout. For the same compound, the Potency result (in assay [14]; in assay [15]; with Aromatase (Homo sapiens)) was “inactive” in each case. Further, in assay [13], the Potency is 23.7 µM (active) and inactive.
Take `C/C=C/C(=O)N(CC)c1ccccc1C`: the Potency entry in [1], in assay [5], in assay [6], in [7], in assay [8] and in assay [9] was “inactive” each time. Further, the Potency entry in assay [10], in assay [11], in [12], in [13], in assay [14] and in assay [15] was “inactive” in each case. Also, the Potency result with Aromatase (Homo sapiens) was “inactive”. Moreover, the Potency was 54.5 µM (active) in [2]; 54.5 µM (active) in assay [3]; “inactive and 48.6 µM (active)” in assay [4].
On to `CC(C)[N+](C)(CCOC(=O)C1c2ccccc2Oc2ccccc21)C(C)C`, for which the Potency result in [1], in [2], in assay [3], in assay [4], in [5] and in assay [6] was “inactive” in each case. The Potency result in [7], in assay [8], in assay [9], in assay [10], in assay [11] and in assay [12] was “inactive” in each case. The Potency entry (in [13]; in [14]; in assay [15]; in the assay with Aromatase (Homo sapiens)) was “inactive” throughout.
`C1COCCN1`: the Potency result in [1], in [2], in assay [3], in assay [4], in assay [5] and in assay [6] was “inactive” throughout. Moreover, the Potency result in [7], in assay [8], in assay [9], in assay [10], in assay [11] and in assay [12] was “inactive” throughout. Besides, the Potency entry (in assay [13]; in assay [14]; in assay [15]; with Aromatase (Homo sapiens)) was “inactive” throughout.
As to `COC(=O)CC(=O)OC`, the Potency entry in assay [1], in assay [2], in assay [3], in assay [4], in assay [5] and in assay [6] was “inactive” each time. In addition, the Potency entry in assay [7], in assay [8], in [9], in [10], in [11] and in assay [12] was “inactive” throughout. The Potency result (in assay [13]; in [14]; in assay [15]; in the assay with Aromatase (Homo sapiens)) was “inactive” in each case.
For the compound `C=C1C[C@H]2[C@@H]3C=C(C)C4=CC(=O)CC[C@]4(C)[C@H]3CC[C@]2(C)[C@@]1(OC(C)=O)C(C)=O`, the Potency entry in assay [1], in [5], in [6], in assay [19], in assay [7] and in [9] was “inactive” throughout. Moreover, the Potency result (in assay [10]; in [11]; in [13]; in assay [14]; in assay [15]; in the assay with Aromatase (Homo sapiens)) was “inactive” in each case. Further, the Potency in [2] is 7.5 µM (active) and 14 µM (active); in [3], 8.41 µM (active) and 14 µM (active); in [4], 10.6 µM (active) and 17.6 µM (active); in assay [16] it was 1.77 µM (active); in [18], 47.3 nM (active) and 27.9 nM (active); in assay [8], 23.7 µM (active) and 15.7 µM (active). For the same compound, in assay [17], the outcome was inactive.
In the case of `CCCCCCCCCCCCCO`, the Potency result in assay [1], in assay [2], in assay [3], in assay [4], in assay [5] and in [6] was “inactive” each time. The Potency result in assay [7], in [8], in assay [9], in assay [10], in assay [11] and in assay [12] was “inactive” in each case. Also, the Potency entry (in [13]; in [14]; in assay [15]; in the assay with Aromatase (Homo sapiens)) was “inactive” in each case.
Consider `c1ccc2c(c1)ccc1ncccc12`, for which the Potency result in [1], in assay [2], in [3], in [4], in [5] and in [16] was “inactive” each time. The Potency result in [18], in [6], in [7], in assay [11], in [13] and in assay [14] was “inactive” throughout. For the same compound, the Potency entry (in assay [15]; with Aromatase (Homo sapiens)) was “inactive” in each case. Moreover, in assay [17], the outcome was inactive.
With `C[C@]12C=CC(=O)C=C1CC[C@H]1[C@@H]3C[C@@H](O)[C@](O)(C(=O)CO)[C@@]3(C)C[C@H](O)[C@@]12F`, the Potency entry in [1], in assay [5], in assay [6], in [7], in [8] and in [9] was “inactive” throughout. The Potency result (in assay [11]; in assay [12]; in assay [15]; with Aromatase (Homo sapiens)) was “inactive” in each case. Further, the Potency in [2] is 68.6 µM (active); in assay [3], 8.63 µM (active); in assay [4], 48.6 µM (active); in [13] it was 4.73 µM (active) and 48.6 µM (active).
On to `CCOC(=O)C(C)Oc1ccc(Oc2cnc3cc(Cl)ccc3n2)cc1` (stereo not given), for which the Potency entry in [1], in [5], in [6], in assay [7], in [8] and in [9] was “inactive” each time. Further, the Potency result in assay [10], in assay [11], in assay [12], in assay [13], in assay [14] and in [15] was “inactive” in each case. For the same compound, the Potency entry with Aromatase (Homo sapiens) was “inactive”. In addition, the Potency is 40.5 µM (active) in [2]; “inactive and 40.5 µM (active)” in [3]; “inactive and 45.5 µM (active)” in assay [4].
For `COc1ccc2nc(N)sc2c1`, the Potency entry in assay [1], in [2], in [3], in assay [4], in assay [5] and in assay [16] was “inactive” throughout. In addition, the Potency entry in assay [18], in assay [6], in assay [19], in [7], in [8] and in [9] was “inactive” throughout. Moreover, the Potency entry (in assay [10]; in assay [11]; in assay [12]; in [15]; in the assay with Aromatase (Homo sapiens)) was “inactive” throughout. The outcome in assay [17] was inactive. Moreover, the Potency in assay [13] was 30.6 µM (active) and 54.5 µM (active).
